# In the library only some 10% were active in any assay of this set; here they are far more common.
# JMJD2A Tudor = qHTS Assay for Inhibitors of JMJD2A-Tudor Domain. AlphaScreen JMJD2A-Tudor / H3K4me3 peptide binding. Potency, µM (top dose mostly 114 µM), usual class: inhibitors. 390,000 compounds, 4.4% hits; also: nearly all actives have a fitted effect of over 50% in size
# BAZ2B inh = qHTS Assay for Inhibitors of BAZ2B. Bromodomain adjacent to zinc finger domain protein 2B (Homo sapiens), Q9UIF8. AlphaScreen BAZ2B-H3K14Ac peptide displacement. Potency, µM (titrated, usually from 114 µM), most hits filed as inhibitors. 360,000 compounds, 4.4% hits. AID 504333, 2011; also: nearly all actives have a fitted effect of over 60% in size
#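 Complex of BAZ2B and biotin-H3K14Ac (50 nM apiece) forms over 30 min at RT, then faces library compounds up to 110 uM for another 30 min; AlphaScreen beads added, 20 min dark incubation, luminescence read.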
# HP1b chromo inh = HTS for Inhibitors of HP1-beta Chromodomain Interactions with Methylated Histone Tails; Chromobox protein homolog 1 (Homo sapiens), P83916; AlphaScreen HP1-beta / biotin-H3K9me3 peptide binding; Potency, µM (titrated, usually from 114 µM), hits mostly inhibitors; 390,000 compounds, 0.56% hits; AID 540317, 2011; also: nearly all actives have a fitted effect of over 70% in size
# Target sequence (P83916 whole entry, looked up): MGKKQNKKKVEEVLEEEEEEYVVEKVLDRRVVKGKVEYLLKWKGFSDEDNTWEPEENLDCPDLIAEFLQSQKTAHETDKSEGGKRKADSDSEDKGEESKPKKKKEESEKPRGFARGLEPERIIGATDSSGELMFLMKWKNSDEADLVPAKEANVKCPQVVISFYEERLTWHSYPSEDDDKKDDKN
#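 Compound inhibition of the preformed complex between 50 nM HP1-beta and 50 nM biotinylated H3K9me3 peptide was read by AlphaScreen. Buffer was PBS pH 7.4 with 0.01% Tween-20. Incubations ran 30 min at room temperature, with 10 ug/mL donor/acceptor beads.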
# Six1-Eya2 inh = qHTS Assay for Inhibitors of the Six1/Eya2 Interaction. Homeobox protein SIX1 (Homo sapiens) + Protein phosphatase EYA2 (Homo sapiens), …. AlphaScreen GST-Six1/His-Eya2 binding, biochemical; stronger effect = lower value. activity change, % (test concentration not listed). 360,000 compounds, 0.56% hits. AID 651725, 2012; in the data active = activity change below about -65%; inconclusive = mostly about -30% to -63%
#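 Compounds are tested against tagged Six1 and Eya2 proteins bridged by glutathione donor and nickel acceptor beads; after a one-hour incubation at 37 °C without light, AlphaScreen emission is recorded.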
# G9a block = qHTS Assay for Inhibitors of Histone Lysine Methyltransferase G9a | Histone-lysine N-methyltransferase EHMT2 (Homo sapiens), Q96KQ7 | G9a H3K9 monomethylation, AlphaScreen, 2 h | Potency, µM (doses to about 102 µM), hits mostly inhibitors | 350,000 compounds, 8.8% hits; also: nearly all actives have a fitted effect of over 75% in size
# Target sequence (Q96KQ7 913-1193 limits assumed): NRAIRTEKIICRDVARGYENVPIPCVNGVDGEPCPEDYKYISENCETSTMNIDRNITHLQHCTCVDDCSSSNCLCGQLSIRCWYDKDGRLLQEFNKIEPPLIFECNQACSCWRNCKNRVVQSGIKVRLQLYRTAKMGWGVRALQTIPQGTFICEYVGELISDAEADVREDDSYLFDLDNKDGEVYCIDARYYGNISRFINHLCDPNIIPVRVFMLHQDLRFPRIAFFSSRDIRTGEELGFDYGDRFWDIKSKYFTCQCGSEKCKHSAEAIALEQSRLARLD
#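 G9a (20 nM) was preincubated 15 min with compound, then reacted 2 h at room temperature with 500 nM biotin-H3K9 peptide and 20 µM SAM. Monomethyl-H3K9 detected by AlphaScreen using anti-H3K9me1 antibody.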
# CtBP-E1A blk = qHTS Assay for Inhibitors of the CtBP/E1A Interaction | CtBP / adenovirus E1A interaction (AlphaScreen) | AlphaScreen GST-E1A/His-CtBP binding, 1536-well; stronger effect = lower value | activity change, % (test concentration not listed) | 340,000 compounds, 0.49% hits | AID 651724, 2012; in the data active = activity change below about -65%; inconclusive = mostly about -30% to -63%
#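 Homogeneous bead-based format: GST-tagged E1A captured on glutathione donor beads, His-tagged CtBP on nickel acceptor beads; compounds precede bead addition by 2 h at 37 °C.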
# Hits are given with their value; n = inactive; u = inconclusive; x = no result shown; ! = not active in a repeat; [ ] = another dose, or the depositor's remark. Unless noted, calls follow the shape of the dose curve; as a rule, active = well fitted inhibition curve with a large enough effect; inconclusive = small, poorly fitted or top-dose-only effect; inactive = no such curve, though single readings can be large or run the other way.
SMILES,JMJD2A Tudor,BAZ2B inh,HP1b chromo inh,Six1-Eya2 inh,G9a block,CtBP-E1A blk
CCc1ccccc1N(C)C(=O)c1cc2c(Cl)nc3ccc(C)cc3c2s1,n,n,n,x,n,x
CCCCn1c2ccccc2c2nnc(SCC(=O)NC3=NN=C(c4ccccc4)CS3)nc21,x,n,x,x,28.2µM,x
COC(=O)c1ccc(/C=N/NS(=O)(=O)c2cc(C)ccc2C)cc1,n,n,n,n,2.5µM,n
COc1ccc(CNC(=O)Cn2c(=O)ccc3cc(S(=O)(=O)N4CCCC4)ccc32)cc1,n,n,n,x,n,x
CCCCNC(=O)c1sc(=S)n2c1[nH]c(=O)c1ccc(C(=O)NCCc3ccc(OC)c(OC)c3)cc12,n,u,n,n,25µM,x
Cc1cccc(NC(=O)c2cnn(-c3ccc(F)cc3)c2C2CCNCC2)c1C,n,n,n,n,35.5µM,n
CC1CCN(Cc2c(O)ccc3c2O/C(=C\c2ccco2)C3=O)CC1,n,50.1µM,n,n,5.62µM,n
COc1ccc(N2CCN(S(=O)(=O)c3ccc(OC)c(C(=O)N4CCCC4)c3)CC2)cc1,n,n,n,n,79.4µM,n
Cc1ccc(NC(=O)N2CCC(CN3CCCCCC3)CC2)c(Cl)c1,n,n,n,x,u,x
Cc1ccc(C2C3=C(CCCC3=O)N=C3c4ccccc4C(=O)C32)cc1 (stereo not drawn),n,28µM,u,u,45µM,u
Fc1ccccc1C(NCCc1ccc(Cl)cc1)c1nnc(-c2ccccc2)o1 (stereo not drawn),n,n,n,x,n,x
CCc1ccc(NC(=O)Cn2c(=O)n(Cc3ccco3)c(=O)c3cccnc32)cc1,n,n,n,x,n,x
CC(C)c1ccc(NC(=O)CCNS(=O)(=O)c2ccc3c(c2)CCCC(=O)N3)cc1,n,n,n,x,n,x
Cc1cccc(CN(C(=S)Nc2c(C)cccc2C)c2cccnc2)c1,n,79µM,n,n,u,n
COc1ccc(-c2[nH]ncc2C(=O)NCc2cccc(F)c2)cc1,n,n,n,x,n,x
COc1ccc(C(=O)Nc2cc(-c3nc4ncccc4o3)ccc2C)cc1Br,n,n,n,x,n,x
c1ccc(CN2CCN(Cc3c[nH]c4ccccc34)CC2)cc1,n,n,n,n,n,n
Cc1ccc(CNC(=O)c2nccnc2C(=O)O)cc1,u,n,n,n,50.1µM,n
Cn1ccnc1Sc1cc(NCCCO)c([N+](=O)[O-])c2nonc12,n,n,n,u,56µM,n
O=C(NCCc1cccs1)c1ccc(Cn2c(SCc3ccccc3)nc3cccnc32)cc1,n,n,n,x,n,x
Cc1cc(-c2n[nH]c(=S)n2/N=C/c2cccs2)n[nH]1,6.31µM,n,n,n,0.355µM,n
CN(C)S(=O)(=O)c1cccc(C(=O)Nc2n[nH]c(C(F)(F)F)n2)c1,7.1µM,n,n,n,n,n
O=C(COc1cccc2c1CCN(Cc1ccc(Br)cc1)C2=O)NCc1ccco1,50µM,u,n,n,u,n
CC(=O)c1ccccc1OCCOCCOCCOc1ccccc1C(C)=O,n,n,n,n,x,n
COC(=O)C1=C(C)N(c2ccc(OC)c(OC)c2)C(=O)/C1=C\c1ccco1,n,35µM,n,n,u,n
SMILES,JMJD2A Tudor,BAZ2B inh,HP1b chromo inh,Six1-Eya2 inh,G9a block,CtBP-E1A blk
CC1=C(c2cccc(Cl)c2)S(=O)(=O)NC1=NCc1ccccc1C,n,n,n,x,n,x
Cc1ccc(S(=O)(=O)N2CCCC2C(=O)Nc2ccc(Br)cc2)cc1 (stereo not drawn),n,n,n,x,n,x
CCN(CC)CCNC(=O)c1c(C)oc2ncn(C)c(=O)c12,n,n,n,x,n,x
O=c1[nH]c2ccc(S(=O)(=O)N3CCN(S(=O)(=O)c4c(F)cccc4F)CC3)cc2[nH]c1=O,n,x,x,x,x,x
COc1ccc(C2Nc3ccccc3C(=O)N2Cc2ccco2)cc1COc1ccc(NC(C)=O)cc1 (stereo not drawn),89µM!,n,n,n,u,n
CC(=O)N(C(C)=O)N1C(=O)/C(=C/c2ccc(Cl)cc2)SC1=S,11.2µM,28.2µM,10µM,n,14.1µM,n
CN(C)/C=C1\NC(=S)N(c2ccccc2)C1=O,35µM,n,n,n,7.9µM,n
CC1(CCc2ccccc2)NC(=S)N(c2ccccc2)N1 (stereo not drawn),u,50.1µM,n,n,10µM,n
Cc1[nH]n(C(N)=S)c(=O)c1C(c1ccccc1)C(C#N)C#N (stereo not drawn),n,n,n,n,u,n
COc1ccc(NC(=O)C2CCN(C(=O)c3sc4nc[nH]c(=O)c4c3C)CC2)cc1Cl,n,n,n,x,n,x
C[C@H]1[C@@H](OC(=O)CCC(=O)O)OC2OC3(C)CC[C@H]4[C@H](C)CC[C@@H]1[C@@]24OO3 (stereo partly drawn),x,x,x,x,n[12.7 µM],x
CCCN(CCC)c1nc2ccccc2nc1C(C#N)C(=O)OCCOC (stereo not drawn),n,n,n,n,n,n
Cc1csc(Sc2ccc(C(=O)OCC(=O)Nc3ccc(F)cc3[N+](=O)[O-])cc2[N+](=O)[O-])n1,u,n,n,n,35µM,n
O=C(O)CCN1CCc2ccccc2C1c1cccs1 (stereo not drawn),n,n,n,n,50.1µM,n
COC1(NC(=O)c2ccccc2)C(C)=CC(=O)C=C1C,n,n,u,n,45µM,n
COc1cccc(NC(=O)Cn2c(=O)n(CC(=O)NCCc3ccccc3)c(=O)c3sccc32)c1,n,n,n,x,n,x
CCn1c(C)cc(/C=C2/NC(=O)N(Cc3ccccc3F)C2=O)c1C,u,n,n,n,n,n
O=C(NCc1ccccc1Cl)C(=O)NCC(c1ccc2c(c1)OCO2)N1CCOCC1 (stereo not drawn),n,n,n,x,n,x
Cc1cccc(N2CCN(C(=O)c3cccc(-n4c(C)nc5cccnc54)c3)CC2)c1C,n,n,n,x,n,x
COC(=O)c1ccc(CSc2nc3ccncc3n2Cc2ccc(F)cc2)cc1,n,n,n,x,n,x

# Assay outcomes as filed in PubChem.
